Reference: PubChem BioAssay (EPA / NIEHS)
Activity calls are given as the source filed them. The calls were made as follows: active = hit-call score of the fitted dose curve at least 0.9, where 1 is the maximum; inactive = score below 0.9.

Columns and labels:
Conditions in all cases: actives raise or lower the signal
[1] = CEETOX_H295R_OHPREG: CeeTox H295R High-throughput Steroidogenesis Assay for OH-Pregnenolone (OHPREG) (AID 2283434)
Summary of the method: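 H295R, 10 uM forskolin pre-stim 48 h; test chemical 48 h, 0.1% DMSO final. MTBE extraction, reverse-phase C18 HPLC-ESI+ MS/MS of medium. Gain/loss vs DMSO; viability by MTT in same wells.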

[2] = CEETOX_H295R_OHPROG: CeeTox H295R High-throughput Steroidogenesis Assay for OH-Progesterone (OHPROG) (AID 2283435);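 as to AC50: 17alpha-hydroxyprogesterone secreted into medium measured by HPLC-MS/MS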
Summary of the method: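 Human adrenocortical H295R cells, passage 10 or lower, were treated with chemical for 48 h after forskolin priming, and hormone output in the medium was quantified by LC-MS/MS.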

[3] = CEETOX_H295R_ESTRADIOL: CeeTox H295R High-throughput Steroidogenesis Assay for Estradiol (AID 2283440);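 also: estradiol secreted into medium quantified by LC-MS/MS after dansyl derivatisation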
Summary of the method: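 Estradiol in spent medium measured by LC-MS/MS after dansyl chloride derivatisation. Forskolin-primed (10 uM, 48 h) human adrenal H295R cells received test chemical 48 h at 0.1% DMSO; concentrations lowered until MTT viability >/=70%.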

[4] = CEETOX_H295R_ESTRONE: CeeTox H295R High-throughput Steroidogenesis Assay for Estrone (AID 2283441);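 also: estrone secreted into medium measured by LC-MS/MS after dansyl derivatization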
Summary of the method: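 Forskolin-stimulated H295R cells are treated 48 h with chemical, and estrone in the medium is measured by LC-MS/MS. Activity is fitted in both directions relative to DMSO controls, with chemicals diluted until MTT viability reaches at least 70%.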

[5] = CEETOX_H295R_PROG: CeeTox H295R High-throughput Steroidogenesis Assay for Progesterone (PROG) (AID 2283442);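 as to AC50: human H295R adrenal cells primed with 10 µM forskolin before dosing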
Summary of the method: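 Progesterone secreted by human H295R cells was measured by LC-MS/MS following 48 h chemical exposure at 0.1% DMSO, preceded by 48 h forskolin (10 uM) stimulation. Same-well MTT viability; cytotoxic concentrations diluted 10- or 100-fold and retested.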

[6] = CEETOX_H295R_11DCORT: CeeTox H295R High-throughput Steroidogenesis Assay for 11-Deoxycortisol (11DCORT) (AID 2283432);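 as to AC50: 11-deoxycortisol secreted into the medium measured by LC-MS/MS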
Summary of the method: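 H295R cells; 10 uM forskolin prestim 48 h; compound in 0.1% DMSO 48 h; media extracted with MTBE; 11-deoxycortisol by LC-MS/MS, 7-point standard curve; gain/loss vs DMSO baseline; viability by MTT in same wells.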

[7] = CEETOX_H295R_CORTISOL: CeeTox H295R High-throughput Steroidogenesis Assay for Cortisol (AID 2283438);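 also: cortisol secreted into medium quantified by LC-MS/MS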
Summary of the method: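 Steroidogenesis in H295R, per modified OECD 456: 48 h forskolin (10 uM), then 48 h exposure, 0.1% DMSO. Cortisol by extraction and tandem MS; viability by MTT (570/650 nm); cytotoxic chemicals diluted and re-tested.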

[8] = CEETOX_H295R_DOC: CeeTox H295R High-throughput Steroidogenesis Assay for DOC (AID 2283439)
Summary of the method: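 H295R, fsk 10 uM ×48 h pre, cmpd ×48 h (0.1% DMSO). Media → MTBE extr. → LC-MS/MS, DOC. Bidirectional fit vs DMSO; MTT viability same wells, re-test diluted if <70%.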

[9] = CEETOX_H295R_CORTIC: CeeTox H295R High-throughput Steroidogenesis Assay for Corticosterone (CORTIC) (AID 2283437);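 also: corticosterone secreted into medium quantified by mass spectrometry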;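 as to AC50: human H295R adrenal cells prestimulated with forskolin before chemical exposure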
Summary of the method: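 48 h forskolin (10 uM) prestim, then 48 h chemical exposure, final DMSO 0.1%. Readout: corticosterone in medium by LC-MS/MS after MTBE extraction. Gain/loss fit vs DMSO; MTT viability in same wells.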

[10] = CEETOX_H295R_ANDR: CeeTox H295R High-throughput Steroidogenesis Assay for Androstenedione (ANDR) (AID 2283436)
Summary of the method: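 48 h chemical exposure, H295R cells, DMEM/F12 + ITS+ and Nu-Serum. Medium androstenedione: MTBE extraction, C18 reverse-phase HPLC, ESI+ MS/MS. Fit bidirectional vs DMSO; MTT viability in same wells.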

Measured: AC50

CC#C[C@]1(O)CC[C@H]2[C@@H]3CCC4=CC(=O)CCC4=C3[C@@H](c3ccc(N(C)C)cc3)C[C@@]21C
inactive: [1] | [3] | [4]
active: [2] 0.218 µM | [5] 3.9 µM

CC1=C(/C=C/C(C)=C/C=C/C(C)=C/C(=O)O)C(C)(C)CCC1
inactive: [6] | [2] | [7]
active: [8] 7.19 µM | [5] 8.11 µM

COC(=O)CCCCC(=O)OC
not listed: [3] | [4] | [10]
inactive: all other assays above

C[C@@H]1C[C@H]2[C@@H]3CCC4=CC(=O)C=C[C@]4(C)[C@@]3(F)[C@@H](O)C[C@]2(C)[C@@]1(O)C(=O)COP(=O)(O)O
not listed: [10]
inactive: all other assays above

CCc1nn(C2CCCCC2)c2cc(C3(C#N)CCC(C(=O)O)CC3)ccc12 (centres undefined)
not listed: [10]
inactive: all other assays above

NC(=O)N(O)[C@@H]1C=C[C@H](Oc2cccc(Oc3ccc(F)cc3)c2)C1
inactive: [6] | [1] | [2] | [9] | [8] | [5]

C#C[C@]1(O)CC[C@H]2[C@@H]3CCC4=CC(=O)CC[C@@H]4[C@H]3CC[C@@]21C
inactive: [9]

CN1CCC[C@H]1c1cccnc1
inactive: [1] | [2] | [3] | [4] | [5]

O=c1c(-c2ccc(O)cc2)coc2cc(O)ccc12
active: [6] 9.01 µM | [1] 4.47 µM | [2] 26.5 µM | [10] 15.2 µM | [9] 1.22 µM | [7] 8.88 µM | [8] 3.19 µM | [5] 4.62 µM
inactive: [3] | [4]

OC1CCC(C2CCCCC2)CC1 (centres undefined)
active: [9] 23.2 µM
not listed: [1] | [4] | [10]
inactive: all other assays above

CCCOC(=O)c1ccc(O)cc1
inactive: [9] | [3] | [4]
active: [6] 35.4 µM | [1] 24.4 µM | [2] 7.73 µM | [7] 79.4 µM | [8] 26.8 µM | [5] 5.71 µM

COc1ccc([N+](=O)[O-])cc1N
inactive: [1] | [3] | [4]
active: [6] 50 µM | [2] 6.07 µM | [9] 8.72 µM | [7] 44.6 µM | [8] 10.6 µM | [5] 14.2 µM

Nc1cccc2c(N)cccc12
active: [6] 5 µM | [2] 1.78 µM | [7] 5 µM | [8] 2.73 µM | [5] 2.44 µM
inactive: all other assays above

c1ccc2cc3c(ccc4ccccc43)cc2c1
inactive: [1] | [5]
active: [2] 6.08 µM

CCCCCCCCCCCCCCCS(=O)(=O)Oc1ccccc1
active: [1] 5.88 µM | [2] 5.48 µM | [8] 3.8 µM | [5] 4.08 µM
not listed: [10]
inactive: all other assays above

c1ccc2c(c1)ccc1ccccc12
inactive: [9] | [5]
active: [6] 55.9 µM | [1] 27.2 µM | [2] 55.1 µM

CCC(=C(c1ccc(O)cc1)c1ccc(OCCN(C)C)cc1)c1ccccc1
not listed: [3] | [4]
inactive: all other assays above

O=C(O)c1ccccc1C(c1ccc(O)cc1)c1ccc(O)cc1
active: [6] 25 µM | [2] 7.38 µM | [8] 6.89 µM | [5] 10.2 µM
inactive: all other assays above

Oc1cccc(O)c1
not listed: [10]
inactive: all other assays above

CCc1ccc(CCOc2ccc(CC3SC(=O)NC3=O)cc2)nc1 (centres undefined)
active: [8] 19.5 µM | [5] 32.2 µM
inactive: [6] | [1] | [2] | [9]

O=[N+]([O-])c1ccc(O)cc1
active: [2] 27.3 µM
inactive: [1] | [5]

CCCCCCCCC(=O)O
not listed: [10]
inactive: all other assays above
